NPSR antagonist: blocks cAMP signaling of the human neuropeptide S receptor. Q6W5P4. CHO-NPSR cells, cAMP TR-FRET, antagonist mode. Potency, µM (series often up to 38.3 µM), for the others: top-dose activity change, negative = inhibition, usual class: inhibitors. hit rate 1% among 220,000; note: % is set by controls: 0 for no effect and ±100 for the full control effect; nearly all actives have a fitted effect of over 50% in size
Target sequence (Q6W5P4 whole entry, looked up): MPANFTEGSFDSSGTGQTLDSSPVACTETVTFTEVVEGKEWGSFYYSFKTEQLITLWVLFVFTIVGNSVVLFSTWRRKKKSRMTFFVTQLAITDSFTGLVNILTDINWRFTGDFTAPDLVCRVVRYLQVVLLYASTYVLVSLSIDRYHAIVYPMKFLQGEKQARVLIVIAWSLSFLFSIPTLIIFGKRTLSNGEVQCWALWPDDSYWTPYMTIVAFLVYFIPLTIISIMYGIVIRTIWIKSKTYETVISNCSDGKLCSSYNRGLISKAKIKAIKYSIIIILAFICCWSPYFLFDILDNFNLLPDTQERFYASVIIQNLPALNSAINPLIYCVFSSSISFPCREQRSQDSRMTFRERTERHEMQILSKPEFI
Lamin A splicing: changes lamin A minigene splicing in HeLa cells; Potency, µM (top dose mostly 46.1 µM), for inactives: top-dose ratio change, negative = inhibition, hits mostly inhibitors; hit rate 0.01% among 200,000; AID 1487; HeLa LMNA splicing GFP/RFP minigene ratio, 48 h; active = well fitted inhibition curve with a large enough effect in the signal ratio, with a control signal flat, not every such curve was filed as active; inconclusive = small, poorly fitted or top-dose-only effect, or effect the other way, or a change in a side signal; the % refers to the signal ratio; note: % is set by controls: 0 for no effect and ±100 for the full control effect
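S3 HeLa stable clones carrying a lamin A-EGFP splicing minigene plus DsRed2 were seeded at 600 cells/well in Opti-MEM with 2% FBS, pin-dosed and incubated 48 h at 37°C. Acumen cytometry (488 nm) gave the GFP/RFP total-intensity ratio.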
HTT aggregate: mutant huntingtin aggregation inhibition; PC12 HttQ103-GFP aggregates, Acumen cytometry, 40 h; Potency, µM (series often up to 46.1 µM), inactives show top-dose activity change, negative = inhibition, most hits filed as inhibitors; AID 1688; hit rate 1.1% among 220,000; note: % is set by controls: 0 for no effect and ±100 for the full control effect; nearly all actives have a fitted effect of over 60% in size
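Aggregate formation scored by laser-scanning cytometer (488 excitation, 500–530 emission) in lysed PC12 cells expressing Q103-GFP after 100 nM tebufenozide induction; library tested in dose series, with ATPLite reagent added in the multiplex.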
Epigenetic derep: derepresses silenced GFP reporter in murine cells; Potency, µM (highest dose often 53.9 µM), without a hit: at the top dose GFP activation, hits mostly activators; murine LDR cells, GFP reporter derepression, 30 h; hit rate 0.2% among 280,000; note: % of control where 0% means no effect; nearly all actives have a fitted effect of over 60% in size
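Reporter derepression read as number of fluorescent GFP-positive objects, 20-120 um in size, counted by laser-scanning cytometer. Mouse LDR line with an epigenetically silenced CMV-GFP locus; compound incubation 30 h, 37 C.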
HTT ATP protect: Huntington cell model cytoprotection by ATP luminescence | PC12 HTT-Q103 induced, cytoprotection, ATP luminescence, 40 h | Potency, µM (titrated, usually from 56.4 µM), without a hit: cytoprotection (ATP increase), actives largely listed as activators | hit rate 0.14% among 230,000; note: % of control where 0% means no effect; nearly all actives have a fitted effect of over 45% in size
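Quantitative HTS on tebufenozide-induced (100 nM) PC12 cells expressing HTTQ103 exon 1–GFP; compounds tested as a concentration series; survival measured via cellular ATP.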
An asterisk follows results filed as active; ? = inconclusive; nt = no result given; [ ] = another dose, or the depositor's remark. This is a sample that favours compounds with a hit; in the whole collection about 1.5% have one here. Unless noted, calls come from the whole dose curve; as a rule, active = well fitted curve in the direction sought with a large enough effect; inconclusive = small, poorly fitted or top-dose-only effect, or another doubt; inactive = no such curve, though single readings can be large; an effect the other way counts as inactive or inconclusive. Potency is the fitted concentration of half-maximal effect.

SMILES	NPSR antagonist	Lamin A splicing	HTT aggregate	Epigenetic derep	HTT ATP protect
CCOc1ccc(C(=O)c2cn(CC(=O)Nc3ccc(Cl)cc3)c3cc4c(cc3c2=O)OCCO4)cc1	nt	nt	nt	2%	nt
O=C1CC(SCc2nc3ccccc3[nH]2)C(=O)N1c1ccc(F)c(Cl)c1 (configuration not stated)	-12%[46.1 µM]	9%	-9%[9.22 µM]	-3%	16%
CN(Cc1ccccc1)S(=O)(=O)c1ccc2[nH]c3c(c2c1)CCCCC3	nt	-14%[46 µM]	nt	0%	nt
COc1ccc(C(=O)/C(=C\c2ccco2)N2C=CC=CC2=C(C#N)C#N)cc1	-26%[46.1 µM]	?	6.3µM*	1%	?
CCN1C(=S)SC(=O)C1=C1C=C(C)N(CCO)C(C)=C1	?	-1%	11%	14µM*	-20%
COC(=O)Cc1sc(-c2ccccn2)nc1-c1ccccc1	-17%	nt	-5%	-2%	1µM*
Cc1cc(C)c(NC(=O)Cn2c(=O)n(CCCCC(=O)NCc3ccccc3Cl)c(=O)c3ccccc32)c(C)c1	nt	nt	nt	3%	nt
COCCNC(=O)[C@H](C)/C=C/C(NC(=O)OCc1ccccc1)c1ccc(C(=O)OC)cc1 (some centres not stated)	nt	nt	nt	0%	3%
O=C(CCl)N(c1ccc(Cl)cc1)c1c[nH]c2ccccc12	7.9µM*	?	?	7%	-115%
Cc1cccc(NC(=O)C(=O)NCC(c2ccc3c(c2)OCO3)N2CCN(c3ccccc3)CC2)c1 (configuration not stated)	nt	6%[46 µM]	nt	1%	nt
CCN(CC)S(=O)(=O)c1ccc(NC(=O)NCc2noc3ccc(C)cc23)cc1	nt	nt	nt	0%	nt
CC(C)CN1CC2(CCN(C(=O)c3ccco3)CC2)C1	nt	nt	nt	nt	5%
Cn1c(/C=C/c2ccc([N+](=O)[O-])o2)nc2ccccc2c1=O	10µM*	?	10µM*	?	-110%
O=C(COc1nsnc1N1CCOCC1)N/N=C/c1ccccc1O	2%	?	14µM*	0%	nt
COc1ccc(-c2cc(=O)[nH]c(NCc3ccccc3)n2)cc1	-28%[46.1 µM]	-1%	4µM*	-2%	-6%[0.074 µM]
CCOC(=O)c1cc(OC(=O)c2cc(Cl)ccc2OC)n(-c2ccccc2)n1	nt	nt	nt	2%	nt
C#CCn1c(S(=O)(=O)Cc2ccc(C)cc2)nc(-c2ccccc2)c1-c1ccccc1	?	?	-31%	-1%	-57%
C#CCn1c(S(=O)(=O)Cc2ccccc2Cl)nc(-c2ccccc2)c1-c1ccccc1	10µM*	-16%	-13%	5%	-8%[10 µM]
Fc1ccc(NCc2nnc(SCc3nnc(-c4ccccc4)o3)n2Cc2ccccc2)cc1	?	?	13µM*	-6%	19%[10 µM]
CCCCN=Cc1c(C)[nH]n(-c2ccccc2)c1=S	-56%	nt	23%	-1%	15%
Cc1c2cc(O)c(=O)cc-2oc2cc(O)c(O)cc12	-8%	-12%	5%[9.22 µM]	2%	0%[10 µM]
O=C1NCCCc2c1oc1ccc(O)cc21	-16%[46.1 µM]	?	22µM*	-1%	-35%
COc1ccc(OC)c(-c2noc(N3CCN(c4cc(C)ccc4C)CC3)n2)c1	nt	1%[46 µM]	nt	0%	nt
c1ccc(-c2csc3ncnc(NCC4COc5ccccc5O4)c23)cc1 (configuration not stated)	-30%	?	8.9µM*	-4%	17%[10 µM]
CCOC(=O)N/N=C\c1ccc([N+](=O)[O-])o1	1%[46.1 µM]	16%	-31%	-2%	-4%
SMILES	NPSR antagonist	Lamin A splicing	HTT aggregate	Epigenetic derep	HTT ATP protect
CCOC(=O)c1sc2nc3c(SCCC(=O)O)cc(C(=O)c4cc(OC)ccc4O)cn3c(=O)c2c1C	10µM*	?	4%	0%	nt
COc1ccc(C(=O)c2sc3nc(-c4ccc(OC)cc4)ccc3c2N)cc1	-12%[46.1 µM]	-13%	-6%	16%	3%[10 µM]
COC(=O)c1cc(OC)c(OC)cc1NC(=O)Nc1ccc(OC)cc1OC	-6%[46.1 µM]	-6%	14%	-6%	-8%
CCc1ccc(C2=NN(S(C)(=O)=O)C(c3cccs3)C2)cc1 (configuration not stated)	5%[46.1 µM]	?	10%[9.22 µM]	18µM*	-24%
O=C(C1CCN(S(=O)(=O)c2cccnc2)CC1)N1CCN(c2ccccc2Cl)CC1	-27%[46.1 µM]	-1%	-27%	-1%	4%
CO/N=C/c1ccc(N2CCN(C(=O)c3cccc(C(F)(F)F)c3)CC2)c([N+](=O)[O-])c1	-24%[46.1 µM]	?	?	-1%	12%[10 µM]
Cc1ccc(-n2ncc3c(NCc4ccco4)ncnc32)cc1C	13%	nt	0.005µM*	0%	-62%
O=C(NC(NC(=S)Nc1ccccc1)C(Cl)(Cl)Cl)c1cccc(Cl)c1 (configuration not stated)	13µM*	?	11µM*	-1%	-71%
CC(=O)N(Cc1c(C)nn(-c2ccccc2)c1Cl)c1ccc(Cl)cc1	?	6%	13%	-1%	6%
COc1ccc(CNC(=O)c2cnc3sc(N4CCOCC4)nn3c2=O)cc1	nt	10%[46 µM]	nt	3%	nt
COc1ccccc1CNC(=O)CCn1c(=O)c2ccccc2n(CC(=O)Nc2ccc(C)cc2C)c1=O	nt	nt	nt	1%	nt
CC(C)(C)OC(=O)NCCc1nnc(S(=O)(=O)Cc2ccc(Cl)cc2Cl)o1	?	?	20µM*	1%	10%[0.074 µM]
O=C1/C(=C/c2cccnc2)SC(=S)N1C1CCS(=O)(=O)C1 (configuration not stated)	-7%[46.1 µM]	20µM*	?	11%	17%[10 µM]
O=S(=O)(c1ccc(-n2cnnn2)cc1)N1CCN(c2cccc(Cl)c2)CC1	nt	nt	nt	0%	nt
CCOC(=O)c1sc(NC(=O)c2cccnc2)c(C#N)c1C	-11%[46.1 µM]	?	-14%	4%	-14%
CC(C)OC(=O)c1c2nc3ccccc3nc2n2c1[nH]c(=O)c1ccccc12	10µM*	4%	-22%	1%	-28%[10 µM]
O=C(NC(c1ccccc1)c1cc(Cl)c2cccnc2c1O)c1cccnc1 (configuration not stated)	-18%	-16%	4µM*	2%	-88%[10 µM]
Oc1ccc(C=Nc2ccc(N3CCOCC3)cc2)c(O)c1	-18%[46.1 µM]	-4%	29%	-1%	-21%
N#Cc1cc([N+](=O)[O-])cnc1N(CCO)CCO	0%	-7%	13µM*	-3%	14%[10 µM]
CC1=C(C(=O)N(C)C)C(c2cccc(Cl)c2)NC(=O)N1 (configuration not stated)	0%[46.1 µM]	5%	4µM*	-1%	-4%[10 µM]
O=C1c2ccccc2-n2c1nc1ccccc1c2=O	9%	?	11µM*	3%	-168%
CN(C)CCCNc1cc(O)c2c(c1O)C(=O)c1ccccc1C2=O	nt	nt	nt	nt	6%[10 µM]
CC(=O)N1CCN(c2nc(-c3ccco3)c3c(c2C#N)CC(C)(C)SC3)CC1	-16%[46.1 µM]	6%	13µM*	1%	-52%
Cc1[nH]nc2ncc(C(=O)c3ccccc3O)cc12	-10%[46.1 µM]	?	6.3µM*	-1%	20µM*
Nc1ccc(-c2nc3ccc([N+](=O)[O-])cc3[nH]2)cc1	-1%	-14%	4%	-1%	-53%[10 µM]
